Each structure is given as a SMILES string. Potency and affinity values are given separately. Records with an inconclusive call do not appear. Values without a mark were called inactive.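 How the source made its calls: active means every replicate run active, each with half-maximal inhibition reached at or below twice the top valid dose; inconclusive means runs disagree, or fits are weak or poor; inactive means every run inactive, including upward signal shifts.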

In this assay the target is Glycogen synthase kinase-3 alpha (Homo sapiens) (UniProt P49840). Description: human GSK3 alpha kinase inhibition, dose response, selectivity assay for GSK3beta inhibitor project, biochemical, microfluidics, dry powder samples, set 2 (AID 623978). The following applies: GSK3a microfluidic mobility shift, percent conversion; series mostly up to 35 µM; activity change, negative = inhibition: at the top concentration.
Sequence of Glycogen synthase kinase-3 alpha (Homo sapiens) (P49840 whole entry, looked up): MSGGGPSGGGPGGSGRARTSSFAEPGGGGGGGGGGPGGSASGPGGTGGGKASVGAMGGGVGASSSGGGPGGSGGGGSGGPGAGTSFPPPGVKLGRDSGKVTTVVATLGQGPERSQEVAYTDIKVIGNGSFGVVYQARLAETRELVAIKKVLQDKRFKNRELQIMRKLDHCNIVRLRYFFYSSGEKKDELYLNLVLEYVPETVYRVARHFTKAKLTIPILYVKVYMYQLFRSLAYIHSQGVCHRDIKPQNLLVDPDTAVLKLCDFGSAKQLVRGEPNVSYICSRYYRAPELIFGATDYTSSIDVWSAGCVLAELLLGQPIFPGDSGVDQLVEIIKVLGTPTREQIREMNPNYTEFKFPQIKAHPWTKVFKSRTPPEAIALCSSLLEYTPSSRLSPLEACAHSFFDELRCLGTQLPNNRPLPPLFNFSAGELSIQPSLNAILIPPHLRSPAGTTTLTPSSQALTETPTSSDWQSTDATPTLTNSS
Consider `Cc1ccc(S(=O)(=O)N2CCN(CC(=O)N/N=C/c3ccccn3)CC2)cc1`, for which the “activity change, negative = inhibition” value is -22%.

Turning to `COc1cc(C(=O)N2CCN(c3ccccn3)CC2)cc(OC)c1OC`, the “activity change, negative = inhibition” value is -2.72%.

`O=C(Cc1cccc2ccccc12)Nc1cn(C2CCC2)cn1`: the “activity change, negative = inhibition” value was -21.6%.

The values are drawn from PubChem BioAssay AID623978 (Broad Institute, 2012).
